# Several values for one entry are separate records, joined by “and”; a condition that tells them apart may be missing. Identical values can stand only once. Inconclusive results are not listed. Activity calls are given as the source filed them. Unless noted, the call rests on the fitted dose curve; in most records, active means well fitted curve in either direction with a large enough effect (not every such curve was filed as active); inconclusive means small, poorly fitted or top-dose-only effect, or another doubt; inactive means flat fitted curve, though single readings scatter.
# Legend:
# [1] = AP1 Signaling Pathway (AID 357); conditions: ME-180 AP-1-bla reporter, EGF-induced, beta-lactamase ratio, 5 h;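 further: ME-180 reporter cells stimulated with EGF at its EC50 level; on the % scale 0 is the no-effect control and ±100 the full control effect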
# Procedure, shortened: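 Beta-lactamase reporter under AP-1 response element, ME-180 background. Stimulus: EC50 EGF. Compound exposure 5 h, 37 °C. Detection: CCF4, 2.5 h RT, 460/530 nm. Values: AC50 from titration.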
# [2] = target: Cytochrome P450 1A2 (Homo sapiens) (UniProt P05177); assay: p450-cyp1a2 (AID 410; calls by dose curve;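 further: -100% = full effect of reference inhibitor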); conditions: recombinant CYP1A2, luciferin-ME demethylation, luminescence; series mostly up to 57 µM
# Cytochrome P450 1A2 (Homo sapiens), sequence (P05177 whole entry, looked up): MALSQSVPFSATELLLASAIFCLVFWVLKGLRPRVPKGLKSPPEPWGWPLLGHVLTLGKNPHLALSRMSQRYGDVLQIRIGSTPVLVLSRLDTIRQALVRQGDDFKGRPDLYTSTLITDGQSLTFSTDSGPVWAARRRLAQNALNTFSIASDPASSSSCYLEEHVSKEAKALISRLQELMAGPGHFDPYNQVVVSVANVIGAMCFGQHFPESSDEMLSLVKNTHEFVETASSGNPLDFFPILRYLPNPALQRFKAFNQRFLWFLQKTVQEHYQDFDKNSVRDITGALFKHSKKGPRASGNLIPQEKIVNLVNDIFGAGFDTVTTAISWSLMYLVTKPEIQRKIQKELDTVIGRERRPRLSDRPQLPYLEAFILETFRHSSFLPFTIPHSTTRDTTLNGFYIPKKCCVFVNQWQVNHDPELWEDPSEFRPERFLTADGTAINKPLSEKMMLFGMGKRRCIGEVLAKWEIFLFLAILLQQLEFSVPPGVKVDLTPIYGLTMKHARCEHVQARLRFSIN
# Procedure, shortened: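 20nM CYP1A2, 100uM Luciferin-ME (=Km), 100mM KPO4; cpd 10 min RT; +NADPH regen, 60 min RT; stop/detect 20 min; luminescence. Normalized to furafylline 57 uM = full inhibition.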
# [3] = NFAT Signaling Pathway (AID 444); conditions: Jurkat NFAT-bla M1, carbachol, beta-lactamase ratio, 5 h;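 further: carbachol stimulus at about its EC50 of 1 µM final; on the % scale 0 is the no-effect control and ±100 the full control effect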
# Procedure, shortened: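 Jurkat cells carrying an NFAT-driven β-lactamase reporter and co-transfected muscarinic M1 receptor were treated with compound plus carbachol (1 uM final, an EC50 level) for 5 h at 37 °C. CCF4 loading followed for 1 h at RT; 460/530 nm ratio gave %activity.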
# [4] = Stat Signaling Pathway (AID 446); conditions: ME-180 (cervical carcinoma) SIE beta-lactamase reporter, IL-6 stimulated, 5 h;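 further: ME-180 cervical cancer cells given 40 pM IL-6 alongside compound; SIE-controlled beta-lactamase reporter measured as 460/530 nm FRET emission ratio; on the % scale 0 is the no-effect control and ±100 the full control effect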
# Procedure, shortened: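 Overnight-plated ME-180 cells bearing a STAT Inducible Element beta-lactamase reporter; 5 h co-exposure to compound and 40 pM IL-6; values normalized to 300 pM IL-6 and 125 nM JAK inhibitor controls.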
# [5] = target: 3',5'-cyclic-AMP phosphodiesterase 4B (Homo sapiens) (UniProt Q07343); assay: qHTS Assay for Inhibitors of PDE-IV (AID 607; active means well fitted activation curve with a large enough effect in the main read-out, with a control signal flat, not every such curve was filed as active; further: % of control where 0% means no effect); conditions: HEK293 ACTOne CNG channel cells, membrane potential fluorescence; series mostly up to 22.9 µM
# 3',5'-cyclic-AMP phosphodiesterase 4B (Homo sapiens), sequence (Q07343 whole entry, looked up): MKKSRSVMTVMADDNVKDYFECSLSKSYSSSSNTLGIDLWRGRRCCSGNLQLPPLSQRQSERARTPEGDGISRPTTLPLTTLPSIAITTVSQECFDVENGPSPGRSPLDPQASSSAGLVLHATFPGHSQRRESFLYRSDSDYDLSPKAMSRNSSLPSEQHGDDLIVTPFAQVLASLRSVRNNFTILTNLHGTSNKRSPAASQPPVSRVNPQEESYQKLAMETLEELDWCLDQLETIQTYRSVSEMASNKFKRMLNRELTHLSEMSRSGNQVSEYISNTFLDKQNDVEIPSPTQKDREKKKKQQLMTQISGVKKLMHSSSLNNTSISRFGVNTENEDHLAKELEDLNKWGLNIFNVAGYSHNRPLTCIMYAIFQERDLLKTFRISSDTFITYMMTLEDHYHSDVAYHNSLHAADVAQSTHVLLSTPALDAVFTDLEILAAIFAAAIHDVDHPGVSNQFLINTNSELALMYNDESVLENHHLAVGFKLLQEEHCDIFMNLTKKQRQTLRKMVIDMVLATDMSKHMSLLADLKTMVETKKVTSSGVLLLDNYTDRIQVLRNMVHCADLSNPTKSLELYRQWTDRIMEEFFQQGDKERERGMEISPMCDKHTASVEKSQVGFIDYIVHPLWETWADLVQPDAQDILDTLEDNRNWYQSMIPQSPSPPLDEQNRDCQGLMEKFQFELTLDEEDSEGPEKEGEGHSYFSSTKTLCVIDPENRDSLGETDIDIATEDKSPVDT
# Procedure, shortened: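 Live HEK293 cells with a modified cyclic nucleotide-gated (CNG) channel report intracellular cAMP via membrane-potential dye fluorescence (ex 535/em 590 nm). Endogenous PDE-IV was targeted. Compounds were tested at up to 22.9 uM final; RO 20-1724 100 uM served as control.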
# [6] = qHTS Assay for Lipid Storage Modulators (AID 1519; calls by dose curve); conditions: Drosophila S3 cells, BODIPY lipid droplet/cell ratio, laser cytometry, cells loaded with oleic acid; for activity change, negative = inhibition: at 25.7 µM (top of the series)
# Procedure, shortened: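 Cells seeded at 5,000 per well were treated with compounds over a concentration series and loaded with oleic acid (400 uM, as added). Lipid droplet fluorescence (488 nm excitation, 500-530 nm channel) was read by laser-scanning cytometry and normalized to 20 uM Triacsin C.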
# [7] = target: ATP-dependent 6-phosphofructokinase (Trypanosoma brucei brucei) (UniProt O15648); assay: qHTS Assay to Find Inhibitors of T. brucei phosphofructokinase: hit validation (AID 492961; active means well fitted curve in the direction sought with a large enough effect; an effect the other way counts as inactive or inconclusive;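 further: luminescence reports ADP formed as PFK phosphorylates fructose-6-phosphate with ATP; on the % scale 0 is the no-effect control and ±100 the full control effect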); conditions: T. brucei PFK, ADP-Glo luminescence; series mostly up to 24.3 µM
# ATP-dependent 6-phosphofructokinase (Trypanosoma brucei brucei), sequence (O15648 whole entry, looked up): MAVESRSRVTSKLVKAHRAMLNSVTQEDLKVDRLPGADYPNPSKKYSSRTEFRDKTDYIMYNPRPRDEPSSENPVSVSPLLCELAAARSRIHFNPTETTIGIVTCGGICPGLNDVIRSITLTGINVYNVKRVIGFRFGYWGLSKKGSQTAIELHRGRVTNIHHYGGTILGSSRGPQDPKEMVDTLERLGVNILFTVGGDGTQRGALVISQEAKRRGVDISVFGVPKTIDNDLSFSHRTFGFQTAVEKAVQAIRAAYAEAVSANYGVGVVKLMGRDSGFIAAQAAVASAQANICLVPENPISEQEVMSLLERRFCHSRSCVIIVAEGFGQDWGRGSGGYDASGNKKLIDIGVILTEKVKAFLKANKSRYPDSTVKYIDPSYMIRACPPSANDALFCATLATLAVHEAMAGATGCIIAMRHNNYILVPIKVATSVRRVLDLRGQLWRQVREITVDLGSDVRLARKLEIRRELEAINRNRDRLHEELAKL
# Procedure, shortened: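 PFK 1.25 nM, F6P 0.5 mM, ATP 0.1 mM, MgCl2 5 mM, 0.1 M TEA pH 8.0, Tween20 0.01%, BSA 0.1%; 45 min RT. ADP-Glo two-step detection, luminescence. qHTS titration; curve fitting with curve-class categorization.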
# [8] = target: Ubiquitin carboxyl-terminal hydrolase 1 (Homo sapiens) (UniProt O94782); assay: Inhibitors of USP1/UAF1: Pilot qHTS (AID 504865; active means well fitted curve in the direction sought with a large enough effect; an effect the other way counts as inactive or inconclusive;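 further: rhodamine fluorescence freed from ubiquitin-rhodamine substrate followed over time; top concentration of the series differs between compounds; on the % scale 0 is the no-effect control and ±100 the full control effect; nearly all actives have a fitted effect of over 35% in size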); conditions: purified USP1/UAF1, Ub-rhodamine cleavage fluorescence; series mostly up to 54.9 µM
# Ubiquitin carboxyl-terminal hydrolase 1 (Homo sapiens), sequence (O94782 whole entry, looked up): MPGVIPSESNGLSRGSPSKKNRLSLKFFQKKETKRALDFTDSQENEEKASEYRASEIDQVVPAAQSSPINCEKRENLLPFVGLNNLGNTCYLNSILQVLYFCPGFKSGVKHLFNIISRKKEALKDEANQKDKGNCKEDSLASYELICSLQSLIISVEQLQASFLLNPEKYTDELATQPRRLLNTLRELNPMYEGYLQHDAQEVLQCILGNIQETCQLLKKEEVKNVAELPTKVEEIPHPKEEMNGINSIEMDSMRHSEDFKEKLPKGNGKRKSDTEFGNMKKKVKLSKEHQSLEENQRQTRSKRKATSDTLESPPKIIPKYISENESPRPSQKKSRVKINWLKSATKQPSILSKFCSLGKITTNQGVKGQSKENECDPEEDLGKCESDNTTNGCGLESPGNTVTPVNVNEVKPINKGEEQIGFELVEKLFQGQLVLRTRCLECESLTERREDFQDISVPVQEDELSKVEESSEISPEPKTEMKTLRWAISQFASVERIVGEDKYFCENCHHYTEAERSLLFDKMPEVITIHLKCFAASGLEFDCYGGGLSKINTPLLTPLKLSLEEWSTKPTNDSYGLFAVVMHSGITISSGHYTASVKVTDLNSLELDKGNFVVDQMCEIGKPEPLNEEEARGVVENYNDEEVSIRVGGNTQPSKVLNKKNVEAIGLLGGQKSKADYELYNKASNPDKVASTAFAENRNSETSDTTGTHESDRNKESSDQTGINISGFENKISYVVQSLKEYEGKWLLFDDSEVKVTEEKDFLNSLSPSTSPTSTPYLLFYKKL
# Procedure, shortened: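 USP1/UAF1 complex at 1 nM preincubated 15 min at room temperature with compound, then Ub-Rho substrate added at 150 nM final. Fluorescence (480/540 nm) read kinetically in 50 mM HEPES pH 7.8, 0.5 mM EDTA, 1 mM TCEP, 0.1 mg/ml BSA, 0.01% Tween-20.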
# [9] = qHTS profiling for inhibitors of Plasmodium falciparum proliferation (AID 504749; active means well fitted curve in the direction sought with a large enough effect; an effect the other way counts as inactive or inconclusive;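 further: 0% = DMSO vehicle and full inhibition = artemisinin control; nearly all actives have a fitted effect of over 60% in size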); conditions: P. falciparum in erythrocytes, SYBR Green DNA, 72 h, at 28.7 µM (top of the series)
# Procedure, shortened: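 Fluorescence of SYBR Green-bound parasite DNA, read at 485/535 nm, served as the growth measure. Infected erythrocytes were cultured with compound 72 h; artemisinin (0.29 uM) and DMSO wells defined the normalization range.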
# [10] = target: Mitogen-activated protein kinase 10 (Mus musculus) (UniProt Q61831); assay: JNK3 AlphaScreen Assay (AID 530); conditions: JNK3 lysate, c-Jun phosphorylation; series mostly up to 57.1 µM
# Procedure, shortened: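 Biotinylated GST-cJun(1-79) served as substrate for JNK3 in HepG2 lysates stimulated with IL-1beta and TNF-alpha. ATP was 10 uM final, pH 7.6. Ser73 phosphorylation was quantified by AlphaScreen (680 nm excitation).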
# [11] = target: Cytochrome P450 3A4 (Homo sapiens) (UniProt P08684); assay: qHTS Assay for Inhibitors and Substrates of Cytochrome P450 3A4 (AID 884; active means well fitted curve in the direction sought with a large enough effect; an effect the other way counts as inactive or inconclusive; further: on the % scale 0 is the no-effect control and ±100 the full control effect; nearly all actives have a fitted effect of over 50% in size); conditions: recombinant CYP3A4, Luciferin-PPXE luminescence; series mostly up to 57.1 µM
# Cytochrome P450 3A4 (Homo sapiens), sequence (P08684 whole entry, looked up): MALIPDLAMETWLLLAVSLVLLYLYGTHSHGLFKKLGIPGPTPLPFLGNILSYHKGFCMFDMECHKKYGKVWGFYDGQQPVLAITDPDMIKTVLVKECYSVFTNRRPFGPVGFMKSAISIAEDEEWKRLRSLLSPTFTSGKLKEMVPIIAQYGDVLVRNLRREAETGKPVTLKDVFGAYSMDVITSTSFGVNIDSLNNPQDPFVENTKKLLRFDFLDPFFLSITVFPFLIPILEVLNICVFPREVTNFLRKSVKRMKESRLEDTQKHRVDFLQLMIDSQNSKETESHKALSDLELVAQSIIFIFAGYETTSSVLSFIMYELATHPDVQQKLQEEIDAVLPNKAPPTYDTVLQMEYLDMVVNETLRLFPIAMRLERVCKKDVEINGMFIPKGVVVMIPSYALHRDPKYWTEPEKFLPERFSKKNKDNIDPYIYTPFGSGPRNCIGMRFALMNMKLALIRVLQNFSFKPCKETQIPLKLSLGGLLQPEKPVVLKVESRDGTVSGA
# Procedure, shortened: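 Luminescent readout of luciferin produced by CYP3A4 (20 nM) dealkylation of Luciferin-PPXE, 25 uM (its KM). NADPH-driven reaction ran 60 min at RT after 10 min compound preincubation; data scaled to 57 uM ketoconazole as 100% inhibition.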
# [12] = target: Cytochrome P450 2D6 (Homo sapiens) (UniProt P10635); assay: qHTS Assay for Inhibitors and Substrates of Cytochrome P450 2D6 (AID 891; active means well fitted curve in the direction sought with a large enough effect; an effect the other way counts as inactive or inconclusive; further: nearly all actives have a fitted effect of over 60% in size; further: potency means the concentration at half of the fitted maximal effect); conditions: recombinant CYP2D6, luciferin-ME EGE luminescence; series mostly up to 57.1 µM
# Cytochrome P450 2D6 (Homo sapiens), sequence (P10635 whole entry, looked up): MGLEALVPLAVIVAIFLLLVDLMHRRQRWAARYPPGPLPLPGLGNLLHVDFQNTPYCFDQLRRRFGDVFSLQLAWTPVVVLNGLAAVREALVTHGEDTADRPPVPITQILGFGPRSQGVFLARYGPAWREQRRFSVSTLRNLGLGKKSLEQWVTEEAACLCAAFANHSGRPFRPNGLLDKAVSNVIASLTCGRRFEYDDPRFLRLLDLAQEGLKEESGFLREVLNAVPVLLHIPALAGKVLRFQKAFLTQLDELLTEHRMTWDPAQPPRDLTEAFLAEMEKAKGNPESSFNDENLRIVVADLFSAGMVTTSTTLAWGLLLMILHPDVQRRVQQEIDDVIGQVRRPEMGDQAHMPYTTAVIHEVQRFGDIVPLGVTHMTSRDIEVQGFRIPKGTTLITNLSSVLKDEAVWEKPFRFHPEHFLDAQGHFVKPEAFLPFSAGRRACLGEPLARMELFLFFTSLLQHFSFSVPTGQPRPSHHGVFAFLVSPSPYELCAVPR
# Procedure, shortened: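 Luminescent read-out of luciferin formed by 5 nM human CYP2D6 demethylating 30 uM Luciferin-ME EGE (Km level) over 60 min at room temperature after NADPH regeneration addition. Data normalized to full inhibition by 1.43 uM quinidine.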
# [13] = target: Glucocorticoid receptor (Homo sapiens) (UniProt P04150); assay: GR-GFP Redistribution (AID 450;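 active means compounds whose dose series gives a full or clear partial fitted curve of increased nuclear translocation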; further: potency means the concentration at half of the fitted maximal effect); conditions: U2OS GR-GFP nuclear translocation, laser cytometry, 2 h
# Glucocorticoid receptor (Homo sapiens), sequence (P04150 whole entry, looked up, the tested form may be a part): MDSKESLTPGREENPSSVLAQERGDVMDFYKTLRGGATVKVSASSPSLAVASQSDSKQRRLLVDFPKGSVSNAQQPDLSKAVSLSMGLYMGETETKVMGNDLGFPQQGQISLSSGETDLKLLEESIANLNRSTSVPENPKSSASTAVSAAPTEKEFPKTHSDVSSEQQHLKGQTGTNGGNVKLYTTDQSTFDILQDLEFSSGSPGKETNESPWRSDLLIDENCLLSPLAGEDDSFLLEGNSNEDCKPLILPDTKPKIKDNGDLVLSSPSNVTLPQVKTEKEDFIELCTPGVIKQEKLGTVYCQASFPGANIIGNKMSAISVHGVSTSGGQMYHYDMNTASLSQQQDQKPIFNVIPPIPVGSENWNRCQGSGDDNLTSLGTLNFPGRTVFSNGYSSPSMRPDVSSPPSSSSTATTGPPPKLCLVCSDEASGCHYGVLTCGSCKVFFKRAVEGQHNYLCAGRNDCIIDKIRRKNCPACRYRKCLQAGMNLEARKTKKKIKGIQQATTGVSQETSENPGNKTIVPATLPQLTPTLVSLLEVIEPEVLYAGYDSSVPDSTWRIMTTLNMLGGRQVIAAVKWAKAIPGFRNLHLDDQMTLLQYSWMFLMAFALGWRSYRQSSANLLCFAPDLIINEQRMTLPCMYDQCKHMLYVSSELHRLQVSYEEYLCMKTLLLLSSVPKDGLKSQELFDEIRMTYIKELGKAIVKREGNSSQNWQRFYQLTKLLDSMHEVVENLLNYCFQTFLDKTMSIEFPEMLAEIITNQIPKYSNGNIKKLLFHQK
# [14] = target: Glucocorticoid receptor (Homo sapiens) (UniProt P04150); assay: GR-EFC Redistribution (AID 451; calls by dose curve; further: potency means the concentration at half of the fitted maximal effect); conditions: CHO-K1 GR-EFC translocation, beta-gal luminescence, 2 h
# Procedure, shortened: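 CHO-K1 cells stably expressing nuclear-localized β-gal enzyme acceptor and GR fused C-terminally to the enzyme donor fragment; ligand-driven nuclear translocation restores β-gal by complementation. Compounds titrated up to 46 uM final, 2 h at 37 °C; luminescence read.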
# [15] = target: Cytochrome P450 3A4 (Homo sapiens) (UniProt P08684); assay: qHTS Assay for Activators of Cytochrome P450 3A4 (AID 885; active means well fitted curve in the direction sought with a large enough effect; an effect the other way counts as inactive or inconclusive; further: nearly all actives have a fitted effect of over 65% in size); conditions: recombinant CYP3A4, Luciferin-PPXE luminescence, 60 min; series mostly up to 57.1 µM
# Procedure, shortened: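 Using 20nM recombinant human CYP3A4 in potassium phosphate (200mM), substrate Luciferin-PPXE at 25uM, luminescent luciferin detection followed a 60-min RT NADPH reaction; data scaled to 57 uM ketoconazole.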
# [16] = measured here: cell count channel max response
# [17] = measured here: lipid channel max response
compound,measurement,setting,value
N[C@@H](CO)C(=O)NNCc1ccc(O)c(O)c1O,"activity change, negative = inhibition",[1]; at 17.2 µM (top of the series),2.07% (inactive)
same,"activity change, negative = inhibition",[1]; at 38 µM (top of the series),14.8% (inactive)
same,Potency,[2],inactive
same,"activity change, negative = inhibition",[3]; at 17.2 µM (top of the series),-8.03% (inactive)
same,"activity change, negative = inhibition",[3]; at 38 µM (top of the series),-7.62% (inactive)
same,"activity, negative = inhibition",[4]; at 17.2 µM (top of the series),-0.902% (inactive)
same,"activity, negative = inhibition",[4]; at 38 µM (top of the series),4.31% (inactive)
same,Potency,[5],inactive
same,"activity change, negative = inhibition",[6],-1.23% (inactive)
same,max response,[6]; [16],-4.75%
same,max response,[6]; [17],-6.43%
same,outcome,[7],inactive
same,Potency,[8],inactive
same,"activity, negative = inhibition",[9]; parasite line A,21.9% (inactive)
same,"activity, negative = inhibition",[9]; parasite line B,19.7% (inactive)
CC(=O)[C@@H]1CC[C@@H]2[C@@H]3CCC4=CC(=O)CC[C@@]4(C)[C@H]3CC[C@]21C,"activity change, negative = inhibition",[1]; at 17.2 µM (top of the series),2.95% (inactive)
same,"activity change, negative = inhibition",[1]; at 38 µM (top of the series),10.7% (inactive)
same,Potency,[2],inactive
same,"activity change, negative = inhibition",[3]; at 17.2 µM (top of the series),-20.4% (inactive)
same,"activity change, negative = inhibition",[3]; at 38 µM (top of the series),-21.5% (inactive)
same,"activity, negative = inhibition",[4]; at 17.2 µM (top of the series),-0.332% (inactive)
same,"activity, negative = inhibition",[4]; at 38 µM (top of the series),9.04% (inactive)
same,Potency,[10],inactive
same,Potency,[5],inactive
same,Potency,[11],inactive
same,Potency,[12],inactive
same,"activity change, negative = inhibition",[6],-4.74% (inactive)
same,max response,[6]; [16],-9.33%
same,max response,[6]; [17],-17.9%
COc1ccc([C@H]2Sc3ccccc3N(CCN(C)C)C(=O)[C@H]2OC(C)=O)cc1,"activity change, negative = inhibition",[1]; at 17.2 µM (top of the series),-10.4% (inactive)
same,"activity change, negative = inhibition",[1]; at 38 µM (top of the series),-3.25% (inactive)
same,Potency,[2],inactive
same,"activity change, negative = inhibition",[3]; at 17.2 µM (top of the series),-5.79% (inactive)
same,"activity change, negative = inhibition",[3]; at 38 µM (top of the series),-3.5% (inactive)
same,"activity, negative = inhibition",[4]; at 17.2 µM (top of the series),-1.38% (inactive)
same,"activity, negative = inhibition",[4]; at 38 µM (top of the series),7.22% (inactive)
same,Potency,[13],> 46 µM (inactive) and > 20.6 µM (inactive)
same,Potency,[14],> 46 µM (inactive) and > 20.6 µM (inactive)
same,Potency,[5],inactive
same,"activity change, negative = inhibition",[6],-1.07% (inactive)
same,max response,[6]; [16],7.03%
same,max response,[6]; [17],9.95%
same,Potency,[8],inactive
O[C@@](CCN1CCCCC1)(c1ccccc1)C1CCCCC1,"activity change, negative = inhibition",[1]; at 17.2 µM (top of the series),7.19% (inactive)
same,"activity change, negative = inhibition",[1]; at 38 µM (top of the series),17.8% (inactive)
same,Potency,[2],inactive
same,"activity change, negative = inhibition",[3]; at 17.2 µM (top of the series),-51.7% (active)
same,"activity change, negative = inhibition",[3]; at 38 µM (top of the series),-75.1% (active)
same,"activity, negative = inhibition",[4]; at 17.2 µM (top of the series),-9.32% (inactive)
same,"activity, negative = inhibition",[4]; at 38 µM (top of the series),15.1% (inactive)
same,Potency,[10],inactive
same,Potency,[5],inactive
same,Potency,[15],inactive
same,Potency,[12],5.01 µM (active) and 1.26 µM (active)
same,"activity change, negative = inhibition",[6],-1.35% (inactive)
same,max response,[6]; [16],-17.3%
same,max response,[6]; [17],-19.7%

# — PubChem BioAssay (NCATS)
